The record followed here is PubChem BioAssay.

Follistatin-related protein 3 (Homo sapiens), sequence (O95633 whole entry, looked up): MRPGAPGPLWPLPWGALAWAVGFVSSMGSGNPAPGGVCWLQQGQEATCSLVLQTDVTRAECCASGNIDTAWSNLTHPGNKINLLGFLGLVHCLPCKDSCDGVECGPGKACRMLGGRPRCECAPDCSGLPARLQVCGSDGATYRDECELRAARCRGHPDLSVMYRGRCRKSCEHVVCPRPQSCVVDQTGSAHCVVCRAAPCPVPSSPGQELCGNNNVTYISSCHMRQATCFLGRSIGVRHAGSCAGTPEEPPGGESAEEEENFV

In the first test the target is Epidermal growth factor receptor (Homo sapiens) (UniProt P00533). Nature of the test: EGFR binders on small-molecule microarrays, primary screen, biochemical, small-molecule microarray, 635 nm fluorescence (AID 1104).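 Also: score merges 667 nm emission intensity with spot signal to noise over triplicate slides.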 To be noted: EGFR binding, higher = more signal.
Epidermal growth factor receptor (Homo sapiens), sequence (P00533 whole entry, looked up): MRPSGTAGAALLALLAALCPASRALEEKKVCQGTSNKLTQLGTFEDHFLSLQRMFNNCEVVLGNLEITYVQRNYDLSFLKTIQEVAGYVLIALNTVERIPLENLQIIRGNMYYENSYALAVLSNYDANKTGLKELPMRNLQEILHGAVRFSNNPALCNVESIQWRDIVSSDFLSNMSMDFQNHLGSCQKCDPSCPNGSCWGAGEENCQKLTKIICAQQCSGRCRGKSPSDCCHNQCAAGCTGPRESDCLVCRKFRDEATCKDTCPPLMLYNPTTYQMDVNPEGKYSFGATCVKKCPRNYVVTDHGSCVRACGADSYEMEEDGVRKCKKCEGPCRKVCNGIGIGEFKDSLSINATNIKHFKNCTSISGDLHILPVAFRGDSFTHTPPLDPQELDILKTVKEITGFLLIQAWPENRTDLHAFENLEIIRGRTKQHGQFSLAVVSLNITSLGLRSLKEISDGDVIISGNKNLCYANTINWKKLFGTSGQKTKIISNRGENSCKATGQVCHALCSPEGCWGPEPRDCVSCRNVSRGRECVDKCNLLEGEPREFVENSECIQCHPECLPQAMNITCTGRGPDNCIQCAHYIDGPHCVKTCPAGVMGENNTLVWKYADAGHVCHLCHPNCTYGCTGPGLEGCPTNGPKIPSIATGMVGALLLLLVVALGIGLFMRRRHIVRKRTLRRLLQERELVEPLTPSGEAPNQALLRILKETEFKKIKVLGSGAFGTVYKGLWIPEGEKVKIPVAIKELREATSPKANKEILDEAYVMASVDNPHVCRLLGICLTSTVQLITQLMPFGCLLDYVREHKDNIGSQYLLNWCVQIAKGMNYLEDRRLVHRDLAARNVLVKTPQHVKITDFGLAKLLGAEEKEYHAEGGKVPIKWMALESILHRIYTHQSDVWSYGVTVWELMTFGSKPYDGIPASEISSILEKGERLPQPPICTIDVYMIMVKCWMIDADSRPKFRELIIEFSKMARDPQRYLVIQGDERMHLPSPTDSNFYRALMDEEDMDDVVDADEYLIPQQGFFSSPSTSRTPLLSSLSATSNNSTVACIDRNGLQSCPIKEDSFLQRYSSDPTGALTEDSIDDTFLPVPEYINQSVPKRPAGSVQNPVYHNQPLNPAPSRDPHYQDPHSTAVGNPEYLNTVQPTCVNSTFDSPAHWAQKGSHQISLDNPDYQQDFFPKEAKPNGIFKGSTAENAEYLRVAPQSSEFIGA
Consider `CC(C)CNC(=O)[C@@H]1c2ccccc2C(=O)N(Cc2cc(F)cc(C(F)(F)F)c2)[C@H]1c1ccc(CO)cc1`, for which the composite z-score was -0.315.

For `C=C(/C(=C/C[C@@H](OC(=O)c1ccncc1)c1ccc(OCCO)cc1)c1cc(C(=O)OC)ccc1OC)C(C)C`, the composite z-score stood at 0.325.

For the molecule `C=C(CCCC)/C(=C/C[C@@H](OC(=O)c1ccncc1)c1cccc(OCCO)c1)c1cnc2ccccc2c1`, the composite z-score stood at 1.27.

Molecule `C=CCOC(=O)[C@H]1[C@@H]2C(=O)O[C@@H](c3ccccc3)[C@@H](c3ccccc3)N2[C@@H](c2ccc(OCCOC(=O)[C@H]3C[C@H]4C(=O)N[C@@H](Cc5ccccc5)C(=O)N4[C@H]3c3cccc(OCCO)c3)cc2)[C@]12C(=O)Nc1ccc(I)cc12` returned a composite z-score of 0.536.

Turning to `Cc1ccc(S[C@]2(C(=O)NC3CC3)CC(=O)N(Cc3ccccc3Cl)[C@@H]2c2ccc(CO)cc2I)cc1`, the composite z-score was -0.172.

Molecule `C[C@@H]1ON(c2ccc(C(=O)OC(C)(C)C)cc2)[C@H](c2ccc(Br)cc2)[C@H]1C(=O)N1C(=O)OC[C@H]1Cc1ccccc1` had a composite z-score of 0.701.

The next test concerns the target Follistatin-related protein 3 (Homo sapiens) (UniProt O95633). Nature of the test: FSTL3 binders on small-molecule microarrays, primary screen, biochemical, small-molecule microarray, 635 nm fluorescence (AID 1105).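 Also: score merges emission near 667 nm and signal to noise per printed spot across three slides.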 The note with it: FSTL3 binding, higher = more signal.
Turning to `COc1ccc(C(O)C2C=CC3C(=O)N(c4ccccc4)C(=O)C3N2Nc2ccc(C#N)cc2)c2ccccc12` (centres undefined), the composite z-score is 0.733.

For `COCCOC(=O)N1C(=O)[C@@]2(c3ccccc31)[C@H](C(=O)N1CCN(c3ncccn3)CC1)[C@H]1C(=O)O[C@H](c3ccccc3)[C@H](c3ccccc3)N1[C@@H]2c1ccc(OCCO)cc1`, the composite z-score was 1.03.

In turn, `CC=CC(O)C1C=CC2C(=O)N(c3ccccc3)C(=O)C2N1Nc1ccccc1` (centres undefined) returned a composite z-score of 1.36.

In the case of `Cc1ccc(S[C@]2(C(=O)NCC(F)(F)F)CC(=O)N(Cc3ccccc3)[C@@H]2c2ccc(CO)cc2)cc1`, the composite z-score is -0.763.

For `[N-]=[N+]=Nc1ccccc1C[C@@]1(C(=O)O)N=C(c2ccc(OCCCO)cc2)O[C@@H]1c1ccccc1`, the composite z-score worked out at 0.126.

For the molecule `COCCCNC(=O)[C@]1(Cc2ccccc2CN=[N+]=[N-])N=C(c2ccc(OCCCO)cc2)O[C@@H]1c1ccccc1`, the composite z-score worked out at 0.317.

The molecule `CC(C)OC(=O)CC(=O)CC(O)c1cccc(C#N)c1` (centres undefined) gave a composite z-score of 0.74.

`CCCC=C(CCC)[C@@H](NP(=O)(c1ccccc1)c1ccccc1)c1ccc(C(F)(F)F)cc1` displayed a composite z-score of -0.354.

Consider `CCCN1C(=O)[C@]2(Cc3ccccc3)N=C(c3ccc(OCCCO)cc3)O[C@@H]2c2ccccc21`, for which the composite z-score was determined as 0.928.

With `C[C@]12C(=O)N(CCCCCCO)[C@@H]3C(=O)N(c4ccc(Cl)cc4)CC=CC31O[C@@H]1/C=C\CCCOC(=O)C12` (some centres undefined), the composite z-score is -0.394.

`COCCOC(=O)N1C(=O)[C@@]2(c3ccccc31)[C@H](c1ccc(OCCO)cc1)N1[C@H](c3ccccc3)[C@H](c3ccccc3)OC(=O)[C@H]1[C@@H]2C(=O)Nc1nc2ccccc2s1` registered a composite z-score of 0.852.

With `C=CCN1Cc2ccccc2C[C@@]2(N=C(c3ccc(OCCCO)cc3)O[C@H]2c2ccccc2)C1=O`, the composite z-score came out at 0.363.

In turn, `CN(C)CCCCNC(=O)[C@H]1C[C@H]2C(=O)N3CCC[C@H]3C(=O)N2[C@H]1c1ccc(O)cc1` registered a composite z-score of 0.398.

Consider `COC1(C)CN(Cc2ccccc2Br)[C@H](/C=C/c2ccccc2)[C@H](Cc2ccccc2)O1` (some centres undefined), for which the composite z-score was -0.478.

In turn, `COc1cc(OC)c(C(O)C2C=CC3C(=O)N(c4ccccc4)C(=O)C3N2Nc2ccc(C#N)cc2)cc1Br` (centres undefined) yielded a composite z-score of 0.95.

In turn, `O=C(O)[C@]1(Cc2ccccc2)N=C(c2ccc(OCCCO)cc2)O[C@@H]1c1ccccc1` yielded a composite z-score of -1.07.

`O=C1c2ccccc2[C@@]2(Cc3ccccc3N(C3CC3)C2=O)[C@H](c2ccc(CO)cc2)N1C1CCCCC1` had a composite z-score of -0.558.

In turn, `COCCOC(=O)N1C(=O)[C@@]2(c3cc(C#CCC(C(=O)OC)C(=O)OC)ccc31)[C@H](c1ccc(OCCO)cc1)N1[C@H](c3ccccc3)[C@H](c3ccccc3)OC(=O)[C@H]1[C@@H]2C(=O)N1CCN(c2ncccn2)CC1` gave a composite z-score of 1.45.

On to `O=C1O[C@@H](c2ccccc2)[C@@H](c2ccccc2)N2[C@@H](c3ccccc3OCCO)[C@]3(C(=O)Nc4ccc(C#CCCO)cc43)[C@@H](C(=O)N3CCN(c4ncccn4)CC3)[C@H]12`, for which the composite z-score was 0.315.

The molecule `COc1cc(CO)cc(I)c1O[C@H]1C=C(C(=O)NCCO)C[C@@H](N(CC2CCCCC2)C(=O)c2ccc(C(F)(F)F)cc2)[C@@H]1O` displayed a composite z-score of 0.483.

Regarding `Cc1c(NC(=O)/C(C#N)=C/C=C/c2ccccc2[N+](=O)[O-])c(=O)n(-c2ccccc2)n1C`, the composite z-score is 0.71.

In the case of `CCC[C@@H]1C[C@@]1(CCC)[C@@H](NP(=O)(c1ccccc1)c1ccccc1)c1ccc(Cl)cc1`, the composite z-score is -0.366.

`C=CCN1C(=O)[C@]2(CC=C)N=C(c3ccc(OCCCO)cc3)O[C@@H]2c2ccccc21` had a composite z-score of 1.18.
